Sampled rows, rich in hits. Any-hit rate of the full collection: about 21%.
D3 ag: qHTS of D3 Dopamine Receptor Agonist: qHTS. D(3) dopamine receptor (Homo sapiens), P35462. D3R DiscoveRx beta-arrestin cells, luminescence, 90 min. max activation, %. 0.58% of 410,000 active. AID 652048, 2013; in the data active means max activation above about 30%; further: 0% is about no effect
Target sequence (P35462 whole entry, looked up): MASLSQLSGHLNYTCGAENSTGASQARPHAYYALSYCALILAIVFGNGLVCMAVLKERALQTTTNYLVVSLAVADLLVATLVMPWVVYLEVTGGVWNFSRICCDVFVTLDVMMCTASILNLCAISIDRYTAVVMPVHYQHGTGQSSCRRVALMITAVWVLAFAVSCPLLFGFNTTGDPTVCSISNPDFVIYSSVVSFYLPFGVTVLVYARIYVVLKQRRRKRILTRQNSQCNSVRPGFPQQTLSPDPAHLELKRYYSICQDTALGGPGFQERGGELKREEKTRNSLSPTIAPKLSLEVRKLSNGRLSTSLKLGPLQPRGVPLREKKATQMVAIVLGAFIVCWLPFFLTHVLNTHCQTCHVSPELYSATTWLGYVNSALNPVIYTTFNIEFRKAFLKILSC
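Agonist-mode cell screen: cells plated at 1500/well and incubated overnight at 37 °C, then exposed to library compounds for 90 min at 37 °C. Detection reagent was added for 30–60 min at room temperature, and luminescence was read.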
D3 antag: qHTS of D3 Dopamine Receptor Antagonist: qHTS; D(3) dopamine receptor (Homo sapiens), P35462; D3R cells, DiscoveRx beta-arrestin luminescence, antagonist mode; hits give low values; max response, negative = inhibition, %; 2.5% of 360,000 active; AID 652054, 2013; in the data active means max response below about -50%; inconclusive means no clear call, values can overlap the other calls; further: on the % scale 0 is the no-effect control and ±100 the full control effect
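Cells plated overnight at 1500 cells/well, then exposed to library compounds with dopamine controls for 90 minutes at 37 degrees C. DiscoveRx reagent added for 30–60 minutes at room temperature; luminescence read, quantitative HTS format.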
DT40 TDP1 CPT: qHTS for Inhibitors of human tyrosyl-DNA phosphodiesterase 1 (TDP1): qHTS in cells in presence of CPT; chicken DT40 Tdp1-/-;hTDP1 cells + 20 nM CPT, ATP luminescence, 48 h; Potency, µM (series often up to 46.2 µM), for the others: at the top dose activity change, negative = growth inhibition, actives largely listed as inhibitors; 12% of 420,000 active; AID 686979, 2013; further: potency means the concentration at half of the fitted maximal effect; on the % scale 0 is the no-effect control and ±100 the full control effect; nearly all actives have a fitted effect of over 55% in size
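Chicken DT40 Tdp1-/- cells stably complemented with human TDP1 were seeded at 400 cells/well in medium containing 20 nM camptothecin, exposed to pin-transferred compounds, and grown at 37 °C for at least 48 hr. Viability was read as ATP luminescence.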
ClpP mod: qHTS Assay for Activators of ClpP. ATP-dependent Clp protease proteolytic subunit (Bacillus subtilis (strain 168)), P80244. purified B. subtilis ClpP, FRET peptide cleavage, 20 min. Potency, µM (series often up to 57.5 µM), for inactives: at the highest dose activity change, negative = active. 1.9% of 340,000 active. AID 651965, 2013; active means well fitted falling curve with a large enough effect; inconclusive means small, poorly fitted or top-dose-only effect; inactive means no such curve, though single readings can be large or run the other way; further: potency means the concentration at half of the fitted maximal effect; the source files actives as falling curves though it sought activators and does not explain the sign; nearly all actives have a fitted effect of over 65% in size
Target sequence (P80244 whole entry, looked up): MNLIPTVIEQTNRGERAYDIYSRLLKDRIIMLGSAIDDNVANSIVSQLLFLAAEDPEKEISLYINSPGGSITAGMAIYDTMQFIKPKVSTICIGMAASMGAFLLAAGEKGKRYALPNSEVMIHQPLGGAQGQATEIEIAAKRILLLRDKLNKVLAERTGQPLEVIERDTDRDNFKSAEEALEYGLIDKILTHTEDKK
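FRET quenching reversal measured ClpP activation: 10 microg/mL B. subtilis ClpP at pH 8 with the FRET-FV decapeptide, read at 430 nm after 320 nm excitation. The 20-min minus 0-min signal was scaled between DMSO/no-enzyme wells and ADEP (5.8 microM final).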
IL-1B inflam inh: qHTS for Inhibitors of Inflammasome Signaling: IL-1-beta AlphaLISA Primary Screen. activity change, % at 57.5 µM. THP-1 LPS/ATP IL-1B secretion, AlphaLISA, 16 h; hits give low values. 4.7% of 360,000 active. AID 743279, 2014; in the data active means activity change below about -50%; inconclusive means mostly about -30% to -49%; further: on the % scale 0 is the no-effect control and ±100 the full control effect
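Secreted IL-1B measured by AlphaLISA bead assay after 16 h compound exposure of THP-1 cells; compounds (final up to 57.5 uM) added 1 h before LPS (250 ng/mL) and ATP (1.25 mM) stimulation; lower signal means less secretion.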
TDP1 cell noCPT: qHTS for Inhibitors of human tyrosyl-DNA phosphodiesterase 1 (TDP1): qHTS in cells in absence of CPT. 15% of 420,000 active. Potency, µM (doses to about 46.2 µM), without a hit: top-dose activity change, negative = growth inhibition, hits mostly inhibitors. AID 686978, 2013. DT40 Tdp1-/- hTDP1 cells, no CPT, ATP luminescence, 48 h; further: potency means the concentration at half of the fitted maximal effect; on the % scale 0 is the no-effect control and ±100 the full control effect; nearly all actives have a fitted effect of over 55% in size
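Stably hTDP1-transfected Tdp1-null chicken DT40 cells were treated with library compounds minus camptothecin and grown for at least 48 hr at 37 °C, after which cellular ATP was quantified by luminescence.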
* = called active by the depositor; ? = inconclusive; . = no result given; [ ] = another dose, or the depositor's remark. Unless noted, the call rests on the fitted dose curve; in most records, active means well fitted inhibition curve with a large enough effect; inconclusive means small, poorly fitted or top-dose-only effect; inactive means flat fitted curve, though single readings scatter.

SMILES	D3 ag	D3 antag	DT40 TDP1 CPT	ClpP mod	IL-1B inflam inh	TDP1 cell noCPT
CCN1CCC(O)(c2ccccc2)C(C(=O)c2ccccc2)C1 (stereo unspecified)	-4	?	2.6µM*	0%	-15	4.1µM*
Nc1ccc(N2CCN(Cc3ccccc3Cl)CC2)c(Cl)c1	-19	-57*	-15%	-2%	-3	-16%
COc1ccc(C(C)(C)C)cc1NC(=O)CCCn1c(=O)oc2ccccc21	-3	-9	-24%	1%	-14	?
COc1ccc(NC(=O)N2CCCC3(CCN(C(=O)Oc4ccccc4)CC3)C2)cc1	.	.	-5%	.	.	-13%
O=S(=O)(c1ccc(Cl)cc1)N1CCN(C2CCN(Cc3ccccc3)CC2)CC1	-12	-63*	?	-1%	-19	?
COC(=O)C1=C(c2ccc(-c3ccccc3)c(F)c2)C[C@@H]2CC[C@H]1N2C(=O)NCCOc1ccc(OC)cc1	7	20	15µM*	-5%	-25	15µM*
COc1ccc(/C=C/C=C2C(=O)NC(=S)NC2=O)cc1	0	23	3.3µM*	3%	?	3.3µM*
COC(=O)C1=C(c2ccc(C(C)=O)cc2)C[C@@H]2CC[C@H]1N2C(=O)N1CCC(O)(c2ccc(Cl)cc2)CC1	-20	-1	16µM*	-1%	-16	9.2µM*
Cc1c(C(=O)c2ccc3ccccc3c2)c2cccc3c2n1[C@H](CN1CCOCC1)CO3	.	.	12µM*	.	.	?
O=C(O)CCCCCCNC1c2ccccc2CCc2ccccc21	1	.	-3%	.	.	2%
COC(=O)C1=C(c2ccc(OC(F)(F)F)cc2)C[C@@H]2CC[C@H]1N2C(=O)NCc1cccc2ccccc12	-7	-13	?	1%	-71*	?
COC(=O)C1=C(c2ccc(OCc3ccccc3)c(F)c2)C[C@@H]2CC[C@H]1N2C	-8	-6	?	-1%	-25	23µM*
C[C@@H](N)[C@@H](O)c1ccccc1	7	.	-6%[21.1 µM]	.	.	-2%[21.1 µM]
Brc1ccc2c(c1)C(OC1CN3CCC1CC3)c1ccccc1CS2 (stereo unspecified)	-23	?	13µM*	1%	-80*	5.2µM*
O=c1[nH]c2ccccc2n1C1CCN(Cc2ccc(-c3nc4ccc(F)cc4nc3-c3ccccc3)cc2)CC1	-19	-96*	4.1µM*	-13%	-61*	6.5µM*
COc1cc(CN=C(C)c2c(O)n(C3CCCCC3)c(=O)[nH]c2=O)cc(OC)c1	7	4	?	.	-23	23µM*
Cc1noc(C)c1CSCC(=O)Nc1ccc(C#N)c(Cl)c1	-1	-13	?	0%	-14	?
CC(C)c1ccc(C(=O)N2CCCC(c3cc(C(=O)Nc4ccccc4Cl)no3)C2)cc1 (stereo unspecified)	2	25	15µM*	-7%	36	5.8µM*
COc1cc(C2c3cc4c(cc3C(O)C3COC(=O)C23)OCO4)cc(OC)c1O (stereo unspecified)	.	.	0.26µM*	.	.	0.21µM*
CCCCNC(C)Cc1ccccc1 (stereo unspecified)	-68	-51*	-2%	2%	9	-4%
CCn1cc(C(=O)NCCc2ccc(Cl)cc2)c(=O)c2cc(S(=O)(=O)N(C)C3CCCCC3)ccc21	3	.	?	1%	.	?
C[N+](C)(C)CC#CCOC(=O)Nc1cccc(Cl)c1	-34	-23	?	3%	-4	?
OC(Cn1c2ccccc2c2ccccc21)C[n+]1cccc2ccccc21 (stereo unspecified)	0	-15	18µM*	1%	-68*	16µM*
O=C1NC(=O)N(c2ccccc2)C(=O)/C1=C/c1ccc(Sc2ccccc2)o1	5	-18	?	1%	-101*	?
COc1nc2ccccc2c(=O)n1-c1ccc(Cl)cc1	7	21	?	-2%	17	-25%
SMILES	D3 ag	D3 antag	DT40 TDP1 CPT	ClpP mod	IL-1B inflam inh	TDP1 cell noCPT
CC12CN3CCN(C1)CC(C)(C3)C2=NO	-2	16	0%	-1%	-8	8%
CC1(C)C(C(Cl)Cl)C2(Cl)C(Cl)C(Cl)C1(Cl)C2(Cl)Cl (stereo unspecified)	.	.	?	.	.	-14%
C[CH2][Hg][S]c1ccccc1C(=O)O	-41	-64*	0.41µM*	-1%	-112*	0.58µM*
CN1CCN(c2nc(N(C)C)oc(=O)c2C#N)CC1	-1	6	0%	-1%	6	3%
CCC1Nc2cc(Cl)c(S(N)(=O)=O)cc2S(=O)(=O)N1 (stereo unspecified)	9	.	1%	.	.	-8%
O=C(c1ccc2c(c1)N(Cc1c(F)cccc1Cl)C(=O)c1ccccc1S2)N1CCC2(CC1)OCCO2	-5	.	?	-1%	.	23µM*
COc1ccc(C(=O)C2CCCN(Cc3cnc(C)s3)C2)c(OC)c1 (stereo unspecified)	-10	-19	16µM*	.	-64*	8.2µM*
O=C1c2ccccc2-n2nnc(-c3ccccc3)c2C2c3cc(Br)ccc3CCN12 (stereo unspecified)	12	46	-16%	-1%	0	?
CCCCOC(=O)c1ccccc1N	10	16	2%	4%	-8	0%
Nc1c(C(=O)NCCCc2ccccc2)c2nc3ccccc3nc2n1Cc1cccs1	35*	23	?	?	-21	?
O=c1[nH]/c(=C\c2ccc(N(CCCl)CCCl)cc2)c(=O)[nH]/c1=C\c1ccc(N(CCCl)CCCl)cc1	.	.	3.2µM*	1%	.	?
CCc1cc2c(s1)-n1c(C)nnc1CN=C2c1ccccc1Cl	8	.	?	.	.	-19%
COc1ccc(-c2nc(SCC(=O)NC(C)CCc3ccccc3)n[nH]2)cc1 (stereo unspecified)	15	.	12µM*	-1%	.	12µM*
CC(=O)Nc1cccc(-c2csc(C(O)c3cccc(Cl)c3)n2)c1 (stereo unspecified)	14	0	23µM*	-3%	5	18µM*
COCCCN1CCN(c2nnc3n2-c2sc(Br)cc2C(c2ccccc2Cl)=NC3)CC1	-6	-57*	?	-2%	-2	?
COc1ccccc1OCCCn1cc(C(=O)C2CC2)c2ccccc21	7	1	?	1%	12	?

Compound activity from PubChem.
